Our source for the Potency values is PubChem BioAssay AID504834 (National Center for Advancing Translational Sciences (NCATS), 2011).

Screen size: about 320,000 compounds; about 22,000 (6.9%) were called active. Entries that show only a call come without a potency. Inconclusive results (about 27%) are left out. Calls come from the whole dose curve; as a rule, active = well fitted inhibition curve with a large enough effect; inconclusive = small, poorly fitted or top-dose-only effect, or another doubt; inactive = no such curve, though single readings can be large or run the other way. Many of the other results were omitted from the sample, so actives are more common in it than they were.
Potency is the fitted concentration of half-maximal effect.

A short description of the assay: Primary qHTS for delayed death inhibitors of the malarial parasite plastid, 96 hour incubation. Particulars: P. falciparum luciferase reporter growth; series mostly up to 28.7 µM. From the text: The goal of this screen is to discover new antimalarial compounds that act by inhibiting the development of the apicoplast in the malarial parasite Plasmodium falciparum. The biochemical processes that make this organelle essential for erythrocytic stage parasites are not well understood. However, antibiotics such as azithromycin and tetracycline, which target the apicoplast translational machinery, have a potent antimalarial effect.
We have developed a cell-based assay that measures parasite growth based on the expression of an integrated copy of a firefly luciferase reporter. To detect small molecules that cause this "delayed death" phenotype, erythrocytes infected with the luciferase-expressing parasites were incubated with compounds for either one or two generations, corresponding to 48 and 96 hours, respectively. Compounds that inhibit parasite growth in the second generation, but not the first, should be enriched in antimalarials that target the apicoplast. Growth inhibition is detected by a decrease in luciferase activity.
Assay Provider: David Fidock and Eric Ekland, Columbia University
Keywords: NIH Roadmap, MLPCN, MLI, MLSMR, qHTS, NCGC, qHTS, malaria, luciferase, viability
Four microliters of infected erythrocytes (2% hematocrit, 0.05% parasitemia final concentration) in culture medium were dispensed and the plates incubated for 96 hours at 37 C in 5% CO2. Two microliters of luciferase detection reagent was added and luminescence was detected by a ViewLux (PerkinElmer) reader.
(In qHTS, concentration-response curves come from the screen itself.)
Consider `Nc1nc(NCc2ccccc2)n(-c2ccccc2)n1`, for which the Potency entry was “inactive”.
Take `CCOC(=O)CSc1nc2ccc(C)cc2[nH]1`: the Potency was 13.1 µM (active).
On to `O=C(Cc1ccccc1)Nc1cccc(NC(=O)c2ccccc2)c1`, for which the Potency result is “inactive”.
For `CC1(C)Cc2cccc(OCC(=O)N3CCN(c4ccc([N+](=O)[O-])cc4)CC3)c2O1`, the Potency was 5.22 µM (active).
With `COc1ccc(N2C(=O)C3CCCN3C2c2cccc(OC)c2)cc1` (centres undefined), the Potency entry was “inactive”.
As for `CNC(=O)C1CCN(S(=O)(=O)c2c(C)noc2/C=C/c2cccc(C)c2)CC1`, the figure is 10.4 µM (active); as for `Cc1ccc(N2C(=O)CC(N3CCSCC3)C2=O)c(C)c1` (centres undefined), “inactive”.
As to `O=C(Nc1nccs1)C1CCN(S(=O)(=O)c2ccc(Cl)c(C(F)(F)F)c2)CC1`, the Potency was 13.1 µM (active).
Take `CCOc1ccc(CCNC(=O)COC(=O)C2CCN(c3ccc(C(F)(F)F)cn3)CC2)cc1OCC`: the Potency result is “inactive”.
In the case of `CC(C)C(=O)N1c2ccccc2NC2=C(C(=O)CCC2)C1c1ccc(N(C)C)cc1` (centres undefined), the Potency is 2.33 µM (active).
Take `COc1ccc2cc(C(=O)C3CCCN(C(=O)c4sc(C)nc4C)C3)ccc2c1` (centres undefined): the Potency was 13.1 µM (active).
Consider `Cc1ccc(Oc2nc(-c3ccccn3)nc3ccccc23)cc1`, for which the Potency is 5.86 µM (active).
Regarding `COc1ccc(C(=O)N2CCCCC2C(=O)Nc2ccc(-n3nc(C)cc3C)cc2)o1` (centres undefined), the Potency is 10.4 µM (active).
Regarding `CCCC(C(=O)OCCN(CC)CC)(c1ccccc1)c1ccccc1`, the Potency is 10.7 µM (active).
As to `CC(=O)Nc1ccc(S(=O)(=O)N(C)c2nc3ccccc3nc2Cl)cc1`, the Potency result is “inactive”.
In the case of `COc1cccc(-c2ccc3c(c2)S(=O)(=O)c2cccc(C(=O)O)c2C3=O)c1OC`, the Potency entry is “inactive”.
As to `COc1ccc(-n2ncc3c(SCC(=O)NNC(C)=O)ncnc32)cc1`, the Potency entry was “inactive”.
As for `Cc1cc(NC(=O)C(C)N2C(=O)c3ccccc3S2(=O)=O)no1` (centres undefined), the Potency entry was “inactive”.
As for `COc1cc(OC)cc(-c2c(-c3ccc(F)cc3)c3cc(-c4ccc5cc[nH]c5c4)ccc3n2C)c1`, the figure is 5.22 µM (active); as for `CC(C)COC(=O)C1C2C=CC3(CN(C(C)c4ccc(Br)cc4)C(=O)C13)O2` (centres undefined), 6.57 µM (active).
As for `CCCCCc1ccc(-c2cn(Cc3ccc4ccccc4c3)nn2)cc1`, the entry is “inactive”; as for `O=C(c1ccc[nH]c1=S)N1CCN(S(=O)(=O)c2ccc(Br)cc2Cl)CC1`, “inactive”.
Regarding `COc1ccc(C)cc1NC(=O)C(OC(=O)c1cccc(S(=O)(=O)N(C)c2ccccc2)c1)c1ccccc1` (centres undefined), the Potency entry is “inactive”.
As to `CC(=O)c1ccc(S(=O)(=O)N2CCC(Oc3ccc(-n4cnnn4)cc3)CC2)cc1`, the Potency result was “inactive”.
For `COc1ccc(C(=O)NC2CC(C)(C)Cc3c2cnn3-c2ccccc2C)o1` (centres undefined), the Potency entry is “inactive”.
On to `CCOC(=O)c1c(NC(=O)/C=C/c2ccco2)sc(C)c1C`, for which the Potency was 2.33 µM (active).
As for `Cc1cc(C(=O)NCCc2ccc(Cl)cc2)c(C)o1`, the entry is “inactive”; as for `CCCN1C2CCCC1CC(NC(=O)NC13CC4CC(CC(C4)C1)C3)C2` (centres undefined), “inactive”.
Take `COc1ccccc1C(=O)Nn1cnnc1`: the Potency result is “inactive”.
For the compound `CC12CN3CCN(CC(C3)/C1=N\NC(=O)c1ccccc1N)C2`, the Potency result is “inactive”.
Take `CCOc1ccccc1N1C(=O)CC(Sc2nccc(C)n2)C1=O` (centres undefined): the Potency result was “inactive”.
Take `Cn1cc(C(=O)c2ccc(Cl)cc2Cl)cc1C(=O)NN`: the Potency entry is “inactive”.
Regarding `FC(F)(F)c1nc2ccccc2nc1N/N=C/c1ccc(Cl)cc1`, the Potency entry is “inactive”.
In the case of `CCOC(=O)N1CCN(C(=O)c2ccc3c(=O)n(CCc4ccc(OC)c(OC)c4)c(=O)[nH]c3c2)CC1`, the Potency was 2.62 µM (active).
Consider `CCN1C(=O)c2cccc3c(S(=O)(=O)Nc4ccccc4O)ccc1c23`, for which the Potency result is “inactive”.
For `Cn1c(-c2ccc(C(F)(F)F)cc2)cc2onc(-c3ccccc3)c2c1=O`, the Potency result is “inactive”.
With `Cc1ccc(C(=O)NNC(=O)C(C)Oc2ccc3ccccc3c2)o1` (centres undefined), the Potency entry was “inactive”.
Consider `Cc1ccc(/C=N/NC(=S)Nc2cccc(S(=O)(=O)N(C)C)c2)o1`, for which the Potency is 6.57 µM (active).
Consider `CCOC(=O)c1cccc(NC(=O)C2CCN(c3ncnc4c3nc3n4CCCCC3)CC2)c1`, for which the Potency was 10.4 µM (active).
For `O=S(=O)(c1cccs1)N1CCN(Cc2ccccc2)CC1`, the Potency result was “inactive”.
Regarding `O=C(Nc1ccccc1)N(Cc1cccnc1)Cc1ccco1`, the Potency result is “inactive”.
As to `CN(Cc1ccccc1)C(=O)CCc1ccccc1`, the Potency entry was “inactive”.
As to `CCCOc1ccc(Cn2ccnc2)cc1[N+](=O)[O-]`, the Potency result is “inactive”.
For `COc1ccc(CNC(=O)COC(=O)c2ccc(C)c(S(=O)(=O)N3CCOCC3)c2)cc1OC`, the Potency entry was “inactive”.
Turning to `O=C(CN(C(=O)CCC(=O)Nc1nccs1)c1ccc(F)cc1)NCc1ccc2c(c1)OCO2`, the Potency result was “inactive”.
Turning to `Cc1cccc(NC(=O)c2cccc(C(F)(F)F)c2)c1`, the Potency entry is “inactive”.
Turning to `COc1cccc(NC(=S)NCCCN2CCOCC2)c1`, the Potency entry was “inactive”.
Turning to `COCCNC(=O)C(c1ccc(C)cc1)N(C(=O)CCC(=O)Nc1ccccn1)c1cccc(C)c1` (centres undefined), the Potency result is “inactive”.
For the compound `COc1ccccc1CNC(=O)CCCN1C(=O)NC2(CCCC2)C1=O`, the Potency entry was “inactive”.
On to `CCOC(=O)c1c(NC(=S)Nc2ccccc2)sc2c1CCN(C)C2`, for which the Potency entry is “inactive”.
As to `COCC1CCCN(C(=O)c2ccc3oc(C(C)C)nc3c2)C1` (centres undefined), the Potency result was “inactive”.
`Cc1cccc(C(=O)OCC(=O)Nc2ccc(F)cc2)c1`: the Potency entry is “inactive”.
On to `COC(=O)c1ccc(-n2cnc3ccccc32)nc1`, for which the Potency result was “inactive”.
For `COc1ccc(CCNc2cc(C)nc3c(-c4ccc(Cl)cc4)c(C)nn23)cc1OC`, the Potency is 10.4 µM (active).
For the compound `CCCCn1c(N)c(N(CCC(C)C)C(=O)c2ccc(COc3ccccc3)o2)c(=O)[nH]c1=O`, the Potency entry is “inactive”.
For the compound `COc1cc(C2/C(=C(\O)c3ccc4c(c3)CC(C)O4)C(=O)C(=O)N2c2nnc(C)s2)cc(OC)c1OC` (centres undefined), the Potency entry was “inactive”.
Take `CC(=O)NCCC(=O)Nc1cc(S(=O)(=O)N2CCCCC2)ccc1Oc1cccc(C)c1`: the Potency entry was “inactive”.
Turning to `O=C(NCc1cccnc1)Nc1cccc(NC(=O)NCc2cccnc2)c1F`, the Potency result was “inactive”.
As for `COc1ccc(-c2cc(C(=O)NCCCN3CCCC3=O)c3ccccc3n2)cc1OC`, the Potency result is “inactive”.
For the compound `CCOc1ccc(S(=O)(=O)N2CCC(C(=O)OCc3ccc(OC)cc3)CC2)cc1`, the Potency entry is “inactive”.
As for `CCC(C)NC(=O)CSC1=Nc2ccccc2C2=NC(CCC(=O)NCc3ccco3)C(=O)N12` (centres undefined), the entry is “inactive”; as for `NC(N)=N/N=C/c1ccc(Cl)c([N+](=O)[O-])c1`, 11.7 µM (active).
As for `O=C(Nn1cnnc1)c1cc(Cl)ccc1Cl`, the entry is “inactive”; as for `CCc1cc(-c2nnc(SCC(=O)NC3CC3)n2C)cs1`, “inactive”; as for `CSc1nsc(SCC(=O)Nc2cc(C(=O)O)ccc2C)n1`, “inactive”.
With `Cc1cccc(OCC(=O)NCCCNC(=O)c2ccccn2)c1`, the Potency result is “inactive”.
For `Cc1cccc(NC(=O)c2nnn(-c3cccc(C(F)(F)F)c3)c2N)c1`, the Potency is 5.86 µM (active).
As for `CCCCCCCN=C(C)c1ccccc1O`, the entry is “inactive”; as for `COc1ccc(-c2cc(C(=O)n3cnc4ccccc43)c3ccccc3n2)cc1`, “inactive”; as for `Cc1cc(C)cc(NC(=O)N(C)Cc2ccccc2)c1`, “inactive”.
As to `O=S(=O)(c1cccc(Cn2nnc(-c3ccc(F)cc3)n2)c1)N1CCOCC1`, the Potency result was “inactive”.
Take `O=C(CSc1ccc(-c2ccc(Br)cc2)nn1)NCC1CCCO1` (centres undefined): the Potency result is “inactive”.
For the compound `CNC(=O)c1ccc(NC(=O)c2cccc(C(F)(F)F)c2)cc1`, the Potency entry is “inactive”.
`COc1ccc(C(=O)NCC(=O)N/N=C/c2ccc([N+](=O)[O-])o2)cc1OC`: the Potency was 1.85 µM (active).
Consider `CCc1ccc(N(CC(=O)NCc2cccnc2)S(=O)(=O)c2ccccc2)cc1`, for which the Potency entry was “inactive”.
As for `Fc1ccccc1N=C1Nc2cccc3cccc1c23`, the Potency result is “inactive”.
As for `O=C(c1ccccc1)N1CCC(CC2CC(c3ccc(Cl)cc3)=NO2)(C(=O)NCC2CCCCC2)CC1` (centres undefined), the figure is 1.04 µM (active).
As for `O=C(CSc1nc2ccccc2[nH]1)c1cccs1`, the Potency entry is “inactive”.
Regarding `O=S(=O)(Nc1ccccc1Cl)c1cccc2nsnc12`, the Potency result is “inactive”.
For `CN(CC(=O)NCc1ccc(Cl)cc1)S(=O)(=O)c1cccs1`, the Potency entry is “inactive”.
In the case of `Cc1snc(SCc2c(F)cccc2Cl)c1C#N`, the Potency result was “inactive”.
For `CCOc1ccc(NC(=O)CN(C)C(=O)CCSc2ccc(F)cc2)cc1OCC`, the Potency entry is “inactive”.
With `COc1ccc(Cl)cc1C(=O)NNC(=S)NC1CCCC1`, the Potency entry is “inactive”.
`CC(=O)c1ccc(N2CCN(CC(O)c3ccccc3)CC2)cc1` (centres undefined): the Potency result was “inactive”.
With `CC1CCN(S(=O)(=O)c2ccc(NC(=O)C3CC(=O)N(c4ccccc4)C3)cc2)CC1` (centres undefined), the Potency entry is “inactive”.
Take `COc1ccc(/C=N/NC(=O)C2CC2)c(OC)c1OC`: the Potency result was “inactive”.
In the case of `Cc1cc(=O)n2nc(N3CCCC3C(=O)NCCCN3CC(C)CC(C)C3)sc2n1` (centres undefined), the Potency result was “inactive”.
For `CCCCCN(C(=O)CCC(=O)OCC(=O)NCc1ccc(OC)cc1)c1c(N)n(CCCC)c(=O)[nH]c1=O`, the Potency entry was “inactive”.
On to `CC(C)Cn1c(CN(Cc2ccccc2)Cc2ccccc2)nc2c1c(=O)n(C)c(=O)n2C`, for which the Potency entry was “inactive”.
On to `COc1ccc(NS(=O)(=O)c2ccc(NC(C)=O)cc2)cc1OC`, for which the Potency result is “inactive”.
For the compound `O=C(NCCCN1CCCC1=O)c1cccc(S(=O)(=O)NCc2ccccc2)c1`, the Potency result is “inactive”.
For the compound `O=C(c1c(F)cccc1Cl)N1CCN(c2ccccn2)CC1`, the Potency entry is “inactive”.
In the case of `CN1CCN(S(=O)(=O)c2ccc(Nc3ccc(F)cc3)nc2)CC1`, the Potency entry is “inactive”.
`COc1ccc(Cn2c(=S)[nH]c3cc(C(=O)N4CCCCC4)ccc3c2=O)cc1`: the Potency entry is “inactive”.
For `COc1ccc(CCNC(=S)N2CCN(S(=O)(=O)c3ccc(F)cc3)CC2)cc1`, the Potency is 2.94 µM (active).
As for `O=C(NCc1cccnc1)C12CC3CC(CC(C3)C1)C2`, the entry is “inactive”.
With `O=C(Oc1ccc([N+](=O)[O-])cc1)c1ccc(Cl)c(S(=O)(=O)N2CCCCC2)c1`, the Potency entry was “inactive”.
With `COC(=O)c1ccc2c(C(C)(C)O)c(C(C)(C)O)[nH]c2c1`, the Potency result is “inactive”.
Turning to `CC1CCCN(C(C(=O)Nc2ccc(C(C)C)cc2)c2ccc3c(c2)OCO3)C1` (centres undefined), the Potency entry is “inactive”.
